A short description of test [1]: blockers of IL-6 STAT3 signaling – U3A cells, luciferase, luminescence, confirmation (AID 1265;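 active = inhibition above the hit cutoff computed for the primary STAT3 screen, cut at about 44% in these data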;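 also: 0% = IL-6 plus DMSO and 100% = IL-6 plus nifuroxazide control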). Conditions: IL-6 STAT3 luciferase reporter, at 5.7 µM, hits give high values, cell line lacks STAT1. On the technique in general: In a reporter assay the amount or activity of a reporter protein is the signal.
A short description of test [2]: inhibition of TNF-alpha-driven NF-kB transcription – cell-based, HEK293T, luciferase, TNF-alpha stimulus, counter-screen for STAT3 inhibitor project, confirmation (AID 1308).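 Also: 0% = TNF-alpha with DMSO and 100% = TNF-alpha with MG high control.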 As to conditions: HEK293T NF-kB luciferase reporter, TNF-alpha induced; at 5.7 µM; hits give high values. In general terms: The purpose of a counterscreen is to sort out artefacts and off-target activity.

Test [3] in a line: inhibition of STAT1-driven transcription – cell-based, NIH 3T3, luciferase luminescence, IFN-gamma, counter-screen for STAT3 inhibitor project, confirmation (AID 1317;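 active = inhibition above the mean plus 3 SD of solvent-only control wells, limit set per screening run, cut at about 16% in these data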;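 also: 0% = DMSO with IFN-gamma and 100% = nifuroxazide control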). As to conditions: NIH 3T3 STAT1-luciferase reporter, IFN-gamma induced, at 5.7 µM, hits give high values.
Test [4] has as its target Oxysterols receptor LXR-beta (Homo sapiens) (UniProt P55055). The experiment in a line: nonspecific reporter activation via LXR – cell-based, luminescence, HEK293, H. contortus campaign, counter-screen for hcDAF-12 agonist project, confirmation (AID 743027;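 active = mean percent activation of the reporter above a cutoff set as the average over tested compounds plus their standard deviation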). Conditions: HEK293 Gal4-LXR tk-luc reporter, 24 h, at 6.8 µM, hits give high values, normalized: DMSO 0%, positive control 100%.

Test [5] concerns Nuclear hormone receptor DAF-12 (Haemonchus contortus). Put plainly: hcDAF-12 luciferase reporter activation, retest – cell-based, luminescence, HEK293, lit1-tk-luc, triplicate, confirmation (AID 743032;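 active = mean activation across triplicate tests above the threshold derived from the earlier primary screen, cut at about 5.5% in these data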;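 also: 0% = DMSO only wells and 100% = 3 µM Δ7-dafachronic acid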). Conditions: HEK293 hcDAF-12 lit1-tk-luc reporter, at 6.8 µM, hits give high values, % of Δ7-dafachronic acid response.
For test [6], the target named is Peroxisome proliferator-activated receptor gamma (Homo sapiens) (UniProt P37231). The experiment in a line: retested PPARg-SRC-2 recruitment enhancers – biochemical, HTS, confirmation (AID 1297; in the data active = activation above about 22%;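 also: 0% = vehicle alone and 100% = reference agonist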). Conditions: biochemical SRC-2 recruitment by PPARgamma; at 8 µM; hits give high values.
Chain of Peroxisome proliferator-activated receptor gamma (Homo sapiens) (P37231 whole entry, looked up): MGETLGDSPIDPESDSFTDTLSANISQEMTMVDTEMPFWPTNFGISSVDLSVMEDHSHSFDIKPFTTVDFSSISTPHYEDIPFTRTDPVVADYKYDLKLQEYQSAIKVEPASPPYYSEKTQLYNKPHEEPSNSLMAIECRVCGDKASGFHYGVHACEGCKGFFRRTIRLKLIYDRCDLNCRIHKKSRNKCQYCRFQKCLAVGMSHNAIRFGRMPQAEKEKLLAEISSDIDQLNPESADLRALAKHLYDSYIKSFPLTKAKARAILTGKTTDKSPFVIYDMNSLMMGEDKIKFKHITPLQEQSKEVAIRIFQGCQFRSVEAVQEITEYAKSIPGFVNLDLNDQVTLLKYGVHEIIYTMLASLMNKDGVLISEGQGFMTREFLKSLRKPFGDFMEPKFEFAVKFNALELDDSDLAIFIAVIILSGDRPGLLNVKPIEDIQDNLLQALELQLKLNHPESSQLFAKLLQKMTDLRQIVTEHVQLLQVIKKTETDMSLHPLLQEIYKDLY
The target is the same in test [7]. Put plainly: retest of SRC-1 recruitment enhancers for PPARgamma – biochemical, confirmation (AID 1300; in the data active = activation above about 20%;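 also: 0% = vehicle wells and 100% = reference agonist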). As to conditions: PPARgamma–SRC-1 coactivator recruitment biochemical assay; at 8 µM; hits give high values.
In test [8] the target is Peroxisome proliferator-activated receptor gamma (Homo sapiens) + Nuclear receptor coactivator 3 (Homo sapiens) (UniProt P37231+Q9Y6Q9). The experiment in a line: agonists promoting SRC-3 binding to PPARgamma – biochemical, confirmation (AID 1301; in the data active = activation above about 24%;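 also: 0% = vehicle wells and 100% = reference agonist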). Conditions: biochemical PPARgamma-SRC-3 coactivator recruitment, agonist mode; at 8 µM; hits give high values.
Chain of Peroxisome proliferator-activated receptor gamma (Homo sapiens) + Nuclear receptor coactivator 3 (Homo sapiens) (P37231 whole entry, looked up, the tested form may be a part): as the sequence (P37231 whole entry, looked up) above
Chain of Peroxisome proliferator-activated receptor gamma (Homo sapiens) + Nuclear receptor coactivator 3 (Homo sapiens) (Q9Y6Q9 whole entry, looked up, the tested form may be a part): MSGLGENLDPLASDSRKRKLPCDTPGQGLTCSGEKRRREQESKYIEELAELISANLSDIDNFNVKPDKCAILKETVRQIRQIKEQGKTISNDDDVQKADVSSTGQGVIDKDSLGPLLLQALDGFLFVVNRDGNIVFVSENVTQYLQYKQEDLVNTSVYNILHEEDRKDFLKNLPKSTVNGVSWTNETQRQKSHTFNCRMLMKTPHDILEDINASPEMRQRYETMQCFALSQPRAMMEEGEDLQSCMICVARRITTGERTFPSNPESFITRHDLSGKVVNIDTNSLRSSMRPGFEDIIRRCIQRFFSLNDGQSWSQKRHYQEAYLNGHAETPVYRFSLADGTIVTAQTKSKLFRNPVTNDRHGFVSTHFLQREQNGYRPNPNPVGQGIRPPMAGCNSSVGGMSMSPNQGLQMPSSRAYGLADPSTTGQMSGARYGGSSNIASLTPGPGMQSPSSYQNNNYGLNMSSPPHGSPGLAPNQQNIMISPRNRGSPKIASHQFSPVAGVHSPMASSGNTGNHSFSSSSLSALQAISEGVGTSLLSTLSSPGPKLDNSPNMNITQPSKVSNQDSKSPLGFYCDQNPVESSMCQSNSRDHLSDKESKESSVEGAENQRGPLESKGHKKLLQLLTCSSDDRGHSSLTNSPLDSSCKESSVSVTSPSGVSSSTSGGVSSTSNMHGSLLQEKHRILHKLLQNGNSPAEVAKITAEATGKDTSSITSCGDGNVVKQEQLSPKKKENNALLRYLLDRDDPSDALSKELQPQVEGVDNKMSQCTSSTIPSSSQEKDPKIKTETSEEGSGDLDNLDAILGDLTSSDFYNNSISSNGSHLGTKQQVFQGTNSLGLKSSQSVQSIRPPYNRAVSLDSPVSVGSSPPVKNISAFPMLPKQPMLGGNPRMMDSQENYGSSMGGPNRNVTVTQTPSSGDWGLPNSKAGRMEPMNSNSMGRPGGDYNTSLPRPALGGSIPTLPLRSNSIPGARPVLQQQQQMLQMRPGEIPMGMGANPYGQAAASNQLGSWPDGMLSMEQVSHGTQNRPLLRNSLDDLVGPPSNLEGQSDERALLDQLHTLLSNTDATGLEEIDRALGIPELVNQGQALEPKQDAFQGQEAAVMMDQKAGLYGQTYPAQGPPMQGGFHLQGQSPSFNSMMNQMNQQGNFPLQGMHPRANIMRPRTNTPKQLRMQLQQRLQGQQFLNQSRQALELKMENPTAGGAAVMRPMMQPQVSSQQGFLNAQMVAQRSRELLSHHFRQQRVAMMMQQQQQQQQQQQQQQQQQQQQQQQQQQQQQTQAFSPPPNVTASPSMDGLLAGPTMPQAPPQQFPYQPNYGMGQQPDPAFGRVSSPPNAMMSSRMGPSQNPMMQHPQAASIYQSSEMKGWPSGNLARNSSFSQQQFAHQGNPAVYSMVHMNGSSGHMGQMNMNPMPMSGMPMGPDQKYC
The nature of test [9]: VP16-driven transactivation reporter suppression – cell-based, luminescence, HEK293, counter-screen for COUP-TFII antagonist project (AID 687007; in the data active = inhibition above about 13%). Conditions: HEK293 Gal4-VP16 luciferase reporter, at 8.5 µM, hits give high values.
For test [10], the target named is COUP transcription factor 2 (Homo sapiens) (UniProt P24468). The experiment in a line: retest of COUP-TFII reporter suppressors – cell-based, luciferase reporter, HEK293, triplicate, confirmation (AID 687008;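 active = mean inhibition over three repeats above a set limit taken from the earlier primary screen, cut at about 38% in these data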;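 also: 100% = cells given the luciferase reporter alone without the COUP-TF2 vector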). As to conditions: HEK293 NGFI-A luciferase reporter, luminescence; at 8.5 µM; hits give high values.
Chain of COUP transcription factor 2 (Homo sapiens) (P24468 whole entry, looked up, the tested form may be a part): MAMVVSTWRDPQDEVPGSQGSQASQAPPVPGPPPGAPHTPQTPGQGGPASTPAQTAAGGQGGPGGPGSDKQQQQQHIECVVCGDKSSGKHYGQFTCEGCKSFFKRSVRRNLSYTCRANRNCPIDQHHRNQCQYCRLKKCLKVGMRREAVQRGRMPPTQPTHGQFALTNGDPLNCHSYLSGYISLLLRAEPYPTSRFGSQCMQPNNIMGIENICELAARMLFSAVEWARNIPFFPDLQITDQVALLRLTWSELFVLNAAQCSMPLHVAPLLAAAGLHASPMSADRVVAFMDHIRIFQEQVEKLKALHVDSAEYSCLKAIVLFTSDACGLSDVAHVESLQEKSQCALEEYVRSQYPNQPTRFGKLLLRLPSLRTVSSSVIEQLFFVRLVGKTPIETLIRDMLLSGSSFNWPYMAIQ
Test [11] has as its target Nuclear receptor coactivator 1 (Homo sapiens) (UniProt Q15788). Put plainly: NCOA1 GAL4-fusion reporter inhibition – cell-based, luminescence, quadruplicate, confirmation (AID 588820;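 active = mean inhibition above 46.68%, the untreated control wells mean plus 3 SD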;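 also: 0% = DMSO wells and 100% = gossypol 36 µM treated wells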). Conditions: HEK293 GAL4-SRC1 luciferase reporter, at 3.6 µM, hits give high values.
A short description of test [12]: repression of VP16-driven luciferase reporter – cell-based, luminescence, high throughput, counter-screen for SRC1 inhibitor project (AID 588824; in the data active = inhibition above about 25%). Conditions: cell-based VP16 transactivation luciferase luminescence; at 3.6 µM; hits give high values.
In test [13] the target is Photoreceptor-specific nuclear receptor (Homo sapiens) (UniProt Q9Y5X4). The experiment in a line: retest of NR2E3-NCOR disrupting agonists – cell-based, luminescence, CHO-S two-hybrid, confirmation (AID 624378;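 active = average inhibition above a cutoff equal to the mean inhibition of all tested compounds plus one SD, cut at about 70% in these data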;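 also: 0% = DMSO in NR2E3 cells and 100% = DMSO in cells lacking NR2E3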). As to conditions: CHO-S mammalian two-hybrid NR2E3-NCOR, luciferase luminescence; at 3.98 µM; hits give high values.
Chain of Photoreceptor-specific nuclear receptor (Homo sapiens) (Q9Y5X4 whole entry, looked up): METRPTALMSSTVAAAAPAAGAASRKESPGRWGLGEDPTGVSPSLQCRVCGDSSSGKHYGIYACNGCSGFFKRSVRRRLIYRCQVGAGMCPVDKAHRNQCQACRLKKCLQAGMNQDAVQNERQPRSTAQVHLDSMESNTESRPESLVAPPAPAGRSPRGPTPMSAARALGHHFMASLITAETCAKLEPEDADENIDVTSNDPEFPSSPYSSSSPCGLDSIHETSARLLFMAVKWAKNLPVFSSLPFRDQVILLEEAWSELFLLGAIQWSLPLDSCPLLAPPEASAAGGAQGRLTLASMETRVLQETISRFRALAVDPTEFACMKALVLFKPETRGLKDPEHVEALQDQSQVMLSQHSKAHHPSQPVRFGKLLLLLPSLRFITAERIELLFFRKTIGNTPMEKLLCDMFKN
The nature of test [14]: nonselective effects on VP16 transactivation – cell-based, luminescence, CHO-S, high throughput, counter-screen for NR2E3 agonist project, confirmation (AID 624379;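 active = mean inhibition above a cutoff equal to the average over all tested compounds plus one standard deviation, cut at about 70% in these data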;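 also: 0% = DMSO with VP16-transfected cells and 100% = DMSO with cells lacking VP16; higher means less reporter light so more repression of VP16 activity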). Conditions: CHO-S GAL4-VP16 luciferase reporter, at 3.98 µM, hits give high values.
In test [15] the test system is DAF-12 nuclear receptor (Heterodera glycines), GAL4-LBD fusion. The experiment in a line: hgDAF-12 GAL4 fusion reporter activation, retest – cell-based, luminescence, HEK293, GAL4-LBD fusion, confirmation (AID 743050;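 active = mean activation over triplicate wells above the hit cutoff derived from the earlier primary screen, cut at about 11% in these data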;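 also: 0% = DMSO low control and 100% = 2 mM sodium butyrate high control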). As to conditions: HEK293 GAL4-hgDAF12 luciferase reporter, agonist mode; at 6.8 µM; hits give high values; percent of butyrate response.
Test [16] has as its target Oxysterols receptor LXR-beta (Homo sapiens) (UniProt P55055). The experiment in a line: nonspecific reporter activation via LXR – cell-based, luminescence, HEK293, H. glycines campaign, counter-screen for hgDAF-12 agonist project, confirmation (AID 743051;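 active = mean activation of the triplicate above a set limit carried over from the primary screen, none filed active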). As to conditions: HEK293 Gal4-LXR luciferase reporter, 24 h; at 6.8 µM; hits give high values.
Test [17] can be described thus: StAR promoter reporter inhibitors, counter-screen for LRH-1 inverse agonist project, cell-based, luminescence, high throughput (AID 651611; in the data active = inhibition above about 28%). Conditions: StAR promoter luciferase reporter counterscreen, at 3.6 µM, hits give high values.
The target in test [18] is Nuclear receptor subfamily 5 group A member 2 (Homo sapiens) (UniProt O00482). Put plainly: NR5A2 activity suppression in reporter cells – cell-based, luminescence, confirmation (AID 651613; in the data active = inhibition above about 42%;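 also: HEK293T cells co-transfected with LRH-1 and StAR promoter luciferase reporter; 0% = vehicle wells and 100% = parental cells lacking receptor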). Conditions: cell-based LRH-1 luciferase reporter, inverse agonism; at 3.6 µM; hits give high values.
Chain of Nuclear receptor subfamily 5 group A member 2 (Homo sapiens) (O00482 whole entry, looked up): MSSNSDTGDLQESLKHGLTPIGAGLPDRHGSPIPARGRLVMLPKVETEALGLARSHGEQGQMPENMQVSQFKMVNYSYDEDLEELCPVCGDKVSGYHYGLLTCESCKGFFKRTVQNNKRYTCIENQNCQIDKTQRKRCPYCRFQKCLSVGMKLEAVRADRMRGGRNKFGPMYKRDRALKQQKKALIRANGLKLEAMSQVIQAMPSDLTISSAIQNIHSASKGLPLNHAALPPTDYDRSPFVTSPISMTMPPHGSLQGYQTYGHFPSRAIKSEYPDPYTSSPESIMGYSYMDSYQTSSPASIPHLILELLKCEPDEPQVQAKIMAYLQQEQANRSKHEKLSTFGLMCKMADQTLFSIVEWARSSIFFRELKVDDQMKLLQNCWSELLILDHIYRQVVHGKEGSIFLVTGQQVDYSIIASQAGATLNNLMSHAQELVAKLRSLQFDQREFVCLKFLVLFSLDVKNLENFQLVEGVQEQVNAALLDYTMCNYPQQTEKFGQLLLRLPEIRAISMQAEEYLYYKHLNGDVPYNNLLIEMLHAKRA
In test [19] the target is Steroidogenic factor 1 (Homo sapiens) (UniProt Q13285). The experiment in a line: inverse agonism at SF1 nuclear receptor – cell-based, luminescence, high throughput, counter-screen for LRH-1 inverse agonist project (AID 651614; in the data active = inhibition above about 44%;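 also: cells cotransfected with StAR promoter reporter and SF1 expression vector; 0% = vehicle on cells with receptor and 100% = vehicle on cells lacking receptor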). As to conditions: cell-based SF1 luciferase reporter, at 3.6 µM, hits give high values.
Chain of Steroidogenic factor 1 (Homo sapiens) (Q13285 whole entry, looked up, the tested form may be a part): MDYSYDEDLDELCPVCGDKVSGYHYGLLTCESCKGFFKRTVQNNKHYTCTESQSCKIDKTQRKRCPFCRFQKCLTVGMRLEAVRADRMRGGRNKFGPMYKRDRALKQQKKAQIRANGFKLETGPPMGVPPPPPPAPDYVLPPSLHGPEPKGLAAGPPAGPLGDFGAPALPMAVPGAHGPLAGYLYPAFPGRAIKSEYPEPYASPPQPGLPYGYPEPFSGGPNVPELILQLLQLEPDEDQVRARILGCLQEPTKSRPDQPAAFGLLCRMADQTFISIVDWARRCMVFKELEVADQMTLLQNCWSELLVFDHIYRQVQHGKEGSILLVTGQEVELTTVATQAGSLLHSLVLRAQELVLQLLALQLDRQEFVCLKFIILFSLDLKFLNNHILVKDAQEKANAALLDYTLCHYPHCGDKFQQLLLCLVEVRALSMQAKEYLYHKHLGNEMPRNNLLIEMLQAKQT
Test [20] is described as follows: compounds suppressing VP16-driven luciferase signal – cell-based, luminescence, high throughput, counter-screen for LRH-1 inverse agonist project (AID 651615; in the data active = inhibition above about 33%). Conditions: Gal4-VP16 luciferase reporter cells, at 3.6 µM, hits give high values.
Test [21] has as its target Nuclear receptor coactivator 3 (Homo sapiens) (UniProt Q9Y6Q9). The experiment in a line: NCOA3 GAL4-fusion reporter inhibition – cell-based, luminescence, quadruplicate, confirmation (AID 588792;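 active = mean inhibition over 43.08%, the solvent-only control mean plus 3 SD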;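 also: 0% = DMSO treated cells and 100% = gossypol at 36 µM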). As to conditions: HEK293 GAL4-SRC3 luciferase reporter, at 3.6 µM, hits give high values.
For test [22], the system named is transactivating tegument protein VP16 (Human herpesvirus 1), Gal4-VP16 luciferase reporter. The experiment in a line: repression of VP16-driven luciferase reporter – cell-based, luminescence, high throughput, counter-screen for SRC3 inhibitor project (AID 588794; in the data active = inhibition above about 30%). As to conditions: mammalian cells, at 3.6 µM, hits give high values.

A number with no mark means an inactive call. The list shows a part of the results. Activity calls are given as the source filed them.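 The calls were made as follows, unless noted: active = inhibition above the mean of solvent-only control wells plus 3 SD, cutoff set per campaign (cut at about 13% in these data); inactive = the rest.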

Chain of Oxysterols receptor LXR-beta (Homo sapiens) (P55055 whole entry, looked up, the tested form may be a part): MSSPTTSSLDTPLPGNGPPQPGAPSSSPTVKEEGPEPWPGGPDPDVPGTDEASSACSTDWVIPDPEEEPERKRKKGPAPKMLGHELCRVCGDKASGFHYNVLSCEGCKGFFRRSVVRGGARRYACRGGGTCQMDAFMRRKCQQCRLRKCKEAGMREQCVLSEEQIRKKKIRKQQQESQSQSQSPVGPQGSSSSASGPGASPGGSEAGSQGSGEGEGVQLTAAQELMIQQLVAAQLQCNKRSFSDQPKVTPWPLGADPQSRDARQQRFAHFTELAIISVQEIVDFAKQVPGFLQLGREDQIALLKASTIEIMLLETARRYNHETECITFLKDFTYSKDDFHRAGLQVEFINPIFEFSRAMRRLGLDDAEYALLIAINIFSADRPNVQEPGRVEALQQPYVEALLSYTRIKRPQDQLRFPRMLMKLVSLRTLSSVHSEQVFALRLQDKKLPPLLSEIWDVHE
Chain of Nuclear receptor coactivator 3 (Homo sapiens) (Q9Y6Q9 whole entry, looked up, the tested form may be a part): as the sequence (Q9Y6Q9 whole entry, looked up, the tested form may be a part) above

As to `Cc1csc(SCC(=O)Nc2sccc2C#N)n1`, the inhibition was 7.4% in test [1], -23.8% in [2] and -80.2% in [3]. Moreover, the activation in test [4] is 1.59%; in test [5], 10.3% (active).
With `COc1ccc(-c2csc(Nc3ccccn3)n2)cc1`, the inhibition is 15.2% in test [1], -36.5% in test [2] and -205% in test [3]. The activation in test [4] is 1.36%; in test [5], 6.22% (active).
For the molecule `O=C(CSc1c2c(nc3ccc(Cl)cc13)CCCC2)NCc1ccco1`, the activation in test [6] is 19.2%; in test [7], 15.5%; in test [8], 14.4%.
In the case of `O=C(Nc1cccc(S(=O)(=O)Nc2ccc(Cl)cc2)c1)c1ccc2c(c1)OCCO2`, the inhibition was 55.6% (active) in [1]; 15.4% (active) in test [2]; 17.7% (active) in test [3]; -4.16% in test [9]; 42.2% (active) in [10].
As to `CN(Cc1cccnc1)C(=O)c1cc(COc2ccc3ncccc3c2)on1`, the inhibition in test [1] was 75.9% (active); in test [2] it was 25.1% (active); in test [3], 27.1% (active); in test [11], -14.7%; in test [12], 26.4% (active); in [13], 89.1% (active). The values for the inhibition in [14], in test [9] and in test [10] were 78.8% (active), 0.64% and 59% (active), respectively.
On to `CCc1ccc2oc(-c3ccc(N)cc3)nc2c1`, for which the inhibition in [1] is 36.1%; in [2], 13.1% (active); in test [3], -84.8%. Moreover, the activation in [4] is 1.54%; in [5], 10.2% (active); in test [15], 18.3% (active); in test [16] it was 1.35%.
As to `Cc1ccc(OCC(=O)Nc2ccc(-c3nc4ncccc4o3)cc2)cc1`, the activation in test [6] is 2.88%; in [7] it was 8.01%; in test [8], 5.41%.
Taken in the same sequence, the figures for `COC(=O)Cn1cc(C(=O)c2cccs2)c2ccccc21` were -2.1%, 0.95% and 0.74%.
Turning to `Cc1ccc(S(=O)(=O)Nc2ccc3ncccc3c2)cc1`, the inhibition was 42.9% in test [1]; 3.83% in test [2]; 18% (active) in test [3]; -9.28% in test [11]; 5.01% in test [12]; 89.4% (active) in test [13]. For the same molecule, the inhibition in test [14] was 74.4% (active); in test [17] it was 14.9%; in test [18] it was 47.2% (active); in test [19] it was 36.3%; in test [20] it was 18.1%.
Regarding `CC(C)CC(=O)N/C(N)=N/c1nc2ccccc2s1`, the inhibition in test [1] was 6.93%; in test [2] it was -39.6%; in [3] it was -138%. For the same molecule, the activation in [4] is 1.25%; in [5], 5.93% (active).
In the case of `CC(C)(CNC(=O)c1ccc(Cl)c(S(=O)(=O)N2CCc3ccccc3C2)c1)N1CCOCC1`, the inhibition in [1] was 57.1% (active); in [2] it was 13.4% (active); in [3], 9%; in test [21] it was 7.77%; in [22], 32.8% (active); in [9] it was 0.6%. Also, the inhibition in [10] is 38.9% (active).
Turning to `COc1cc(SC)ccc1C(=O)Nc1cc(C)ccn1`, the values for the inhibition in test [1], in [2] and in test [3] were 8.73%, -35.4% and -139%, respectively. Also, the activation was 1.02% in test [4], 4.37% in test [5], 17.2% (active) in test [15] and 1.05% in test [16].
In the case of `Cc1ccc(N/C=C/C(=O)c2ccccc2)cc1C`, the inhibition was 20.9% in [1], 13.8% (active) in test [2] and -55.2% in [3]. In addition, the activation in test [4] is 1.51%; in test [5], 16.8% (active); in [15], 8.78%; in test [16] it was 1.25%.
Turning to `Cc1nc2ccccc2cc1OCc1ccc(F)cc1`, the inhibition in test [1] is 61.5% (active); in test [2], 6.3%; in test [3], 5.63%; in test [13], 82.5% (active); in test [14], 70.5%; in [9] it was -26.8%. For the same molecule, the inhibition in test [10] was 38% (active).
For the molecule `CCOc1ccc(-c2nnc(-c3ccco3)o2)cc1`, the inhibition was 43.7% (active) in test [1], 13.6% (active) in [2] and -56.6% in test [3]. Besides, the activation was 15.5% (active) in test [15] and 0.7% in test [16].
Take `Cn1c(CN2CCOCC2)nc2cc(NC(=O)c3ccc(Cl)cc3)ccc21`: the inhibition in test [1] was 65% (active); in [2], 16.1% (active); in test [3], -12%; in test [9], -24.2%; in test [10], 24.5%.
Turning to `Cc1ccc(NC(=O)CN(C)CC(=O)Nc2cccc(F)c2)cc1[N+](=O)[O-]`, the inhibition was 35.9% in test [1]; 13% (active) in [2]; 19.3% (active) in test [3]; 74.5% (active) in test [13]; 86.7% (active) in test [14]; 1.63% in [9]. The inhibition in test [10] is 51.8% (active).
`O=C(Nc1ccc(Cl)cn1)c1ccc2c(c1)OCCO2`: the inhibition in test [1] is 26.7%; in test [2], -3.07%; in test [3], -103%. Also, the activation in [15] was 13.4% (active); in test [16], 0.89%.
On to `O=C(Nc1ccc(CSc2ccccc2)cc1)c1ccc(CN2CCOCC2)cc1`, for which the inhibition in test [1] is 83.7% (active); in [2], 33.3% (active); in test [3], 10.4%; in test [17], 28.7% (active); in [18] it was 65.5% (active); in [19], 63% (active). Besides, the inhibition in [20] is 54.8% (active); in test [9], -2.4%; in test [10], 65.8% (active).
As to `COc1ccccc1Oc1ccc(S(=O)(=O)Nc2cccnc2)cc1`, the inhibition is 33% in test [1]; 5.8% in test [2]; 8.77% in [3]; 95.5% (active) in test [13]; 75.8% (active) in test [14].
In the case of `O=c1c2c(nc3cc(-c4cccc(Cl)c4)[nH]n13)CCCC2`, the inhibition is 21.9% in test [1], -3.1% in test [2] and -108% in test [3]. Moreover, the activation in [4] is 1.76%; in [5], 9.19% (active); in [15], 13.8% (active); in test [16], 1.15%.

As a reminder, the inhibition is the change of the read-out against control, counted positive when it falls.

The values above are taken from PubChem BioAssay.
